Assay results published in PubChem BioAssay (NCATS).
Inconclusive results are not listed. Values without a mark were called inactive. Calls of active or inactive are those of the source. Calls follow the shape of the dose curve; as a rule, active = well fitted cell-killing curve with a large enough effect; inconclusive = small, poorly fitted or top-dose-only effect, or effect the other way; inactive = no such curve, though single readings can be large or run the other way.

Legend:
[1] = Quantitative High-Throughput drug screen in 47 multiple myeloma cell lines against the NCATS MIPE library collection: OCIMY1_PLB cell viability assay (AID 1918979); also: nearly all actives have a fitted effect of over 35% in size; as to viability: series mostly up to about 46 µM
In short: (§1)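 qHTS format: cells plated (500/well), pin-dosed with MIPE 4.0 compounds, kept 48 h at 37 °C. Readout was CellTiter-Glo luminescence, median RLU.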

[2] = Quantitative High-Throughput drug screen in 47 multiple myeloma cell lines against the NCATS MIPE library collection: MM1S_ATCC cell viability assay (AID 1918980); also: nearly all actives have a fitted effect of over 45% in size
In short: as §1

[3] = Quantitative High-Throughput drug screen in 47 multiple myeloma cell lines against the NCATS MIPE library collection: MM1R_ATCC cell viability assay (AID 1918981); also: nearly all actives have a fitted effect of over 35% in size
In short: as §1

[4] = Quantitative High-Throughput drug screen in 47 multiple myeloma cell lines against the NCATS MIPE library collection: KMS28PE_JCRB cell viability assay (AID 1918983); also: nearly all actives have a fitted effect of over 35% in size
In short: as §1

[5] = Quantitative High-Throughput drug screen in 47 multiple myeloma cell lines against the NCATS MIPE library collection: OCIMY5_PLB cell viability assay (AID 1918988); also: nearly all actives have a fitted effect of over 65% in size
In short: as §1

[6] = Quantitative High-Throughput drug screen in 47 multiple myeloma cell lines against the NCATS MIPE library collection: SKMM1_PLB cell viability assay (AID 1919863); settings: SKMM1 myeloma viability, CellTiter-Glo ATP, 48 h; viability: active compounds read low; also: nearly all actives have a fitted effect of over 35% in size; as to viability: series mostly up to about 46 µM
In short: as §1

[7] = Quantitative High-Throughput drug screen in 47 multiple myeloma cell lines against the NCATS MIPE library collection: OPM2_DSMZ cell viability assay (AID 1919872); also: nearly all actives have a fitted effect of over 30% in size
In short: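 CellTiter-Glo luminescence (ATP) after 48 h compound exposure, 37C/5% CO2; 500 cells/well; MIPE 4.0 approved/investigational drugs pinned in; DMSO = 100%, media only = 0% viability.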

[8] = Quantitative High-Throughput drug screen in 47 multiple myeloma cell lines against the NCATS MIPE library collection: LP1_DSMZ cell viability assay (AID 1918982); also: nearly all actives have a fitted effect of over 35% in size
In short: as §1

[9] = Quantitative High-Throughput drug screen in 47 multiple myeloma cell lines against the NCATS MIPE library collection: OCIMY7_PLB cell viability assay (AID 1918987); also: nearly all actives have a fitted effect of over 65% in size
In short: as §1

[10] = Quantitative High-Throughput drug screen in 47 multiple myeloma cell lines against the NCATS MIPE library collection: OPM1_PLB cell viability assay (AID 1918989); also: nearly all actives have a fitted effect of over 40% in size
In short: as §1

[11] = Quantitative High-Throughput drug screen in 47 multiple myeloma cell lines against the NCATS MIPE library collection: U266_ATCC cell viability assay (AID 1919864); also: nearly all actives have a fitted effect of over 35% in size
In short: as §1

[12] = Quantitative High-Throughput drug screen in 47 multiple myeloma cell lines against the NCATS MIPE library collection: XG6_PLB cell viability assay (AID 1919865); also: nearly all actives have a fitted effect of over 40% in size
In short: as §1

[13] = Quantitative High-Throughput drug screen in 47 multiple myeloma cell lines against the NCATS MIPE library collection: XG1_PLB cell viability assay (AID 1919866); also: nearly all actives have a fitted effect of over 35% in size
In short: as §1

[14] = Quantitative High-Throughput drug screen in 47 multiple myeloma cell lines against the NCATS MIPE library collection: VP6_DJ cell viability assay (AID 1919867); also: nearly all actives have a fitted effect of over 40% in size
In short: as §1

[15] = Quantitative High-Throughput drug screen in 47 multiple myeloma cell lines against the NCATS MIPE library collection: UTMC2_PLB cell viability assay (AID 1919868); also: nearly all actives have a fitted effect of over 55% in size
In short: as §1

[16] = Quantitative High-Throughput drug screen in 47 multiple myeloma cell lines against the NCATS MIPE library collection: PE2_PLB cell viability assay (AID 1919869); also: nearly all actives have a fitted effect of over 35% in size
In short: as §1

[17] = Quantitative High-Throughput drug screen in 47 multiple myeloma cell lines against the NCATS MIPE library collection: PCM6_Riken cell viability assay (AID 1919870); also: nearly all actives have a fitted effect of over 30% in size
In short: as §1

[18] = Quantitative High-Throughput drug screen in 47 multiple myeloma cell lines against the NCATS MIPE library collection: RPMI8226_ATCC cell viability assay (AID 1919871); also: nearly all actives have a fitted effect of over 30% in size
In short: as §1

[19] = Quantitative High-Throughput drug screen in 47 multiple myeloma cell lines against the NCATS MIPE library collection: KMS34_JCRB cell viability assay (AID 1918985); also: nearly all actives have a fitted effect of over 40% in size
In short: as §1
Potency is read from the fitted curve at half-maximal effect.

| SMILES | Potency [1] | Potency [2] | Potency [3] | Potency [4] | Potency [5] | viability [6] [%] | Potency [7] | Potency [8] | Potency [9] | Potency [10] | Potency [6] | Potency [11] | Potency [12] | Potency [13] | Potency [14] | Potency [15] | Potency [16] | Potency [17] | Potency [18] | Potency [19] |
| --- | --- | --- | --- | --- | --- | --- | --- | --- | --- | --- | --- | --- | --- | --- | --- | --- | --- | --- | --- | --- |
| O=C(CCCN1CCC(O)(c2ccc(Cl)cc2)CC1)c1ccc(F)cc1 | inactive | 9.35 µM (active) | inactive | 16.6 µM (active) | 18.7 µM (active) | 92.3 | inactive |  |  |  |  |  |  |  |  |  |  |  |  |  |
| NC(=O)NO | 0.662 µM (active) | 0.935 µM (active) | 1.18 µM (active) | 2.35 µM (active) |  |  | 6.62 µM (active) | 2.64 µM (active) | 0.132 µM (active) | 0.833 µM (active) | 10.5 µM (active) | 2.64 µM (active) | 2.35 µM (active) | 9.35 µM (active) | 1.05 µM (active) | 1.66 µM (active) | 3.32 µM (active) | 2.35 µM (active) | 3.72 µM (active) |  |
| CCCCc1oc2ccccc2c1C(=O)c1cc(I)c(OCCN(CC)CC)c(I)c1 | 26.4 µM (active) | 2.35 µM (active) | 18.7 µM (active) |  | 16.6 µM (active) |  |  |  | 18.7 µM (active) | 18.7 µM (active) | 20.9 µM (active) | 3.72 µM (active) | 13.2 µM (active) | 10.5 µM (active) | 14.8 µM (active) |  |  | 20.9 µM (active) | 18.7 µM (active) | 11.8 µM (active) |
| CC(C)Cc1ccc(C(C)C(=O)O)cc1 (stereo unspecified) | inactive | inactive | inactive | inactive | inactive |  | inactive | inactive | inactive | inactive |  |  | 6.45 µM (active) | inactive |  | inactive | inactive |  | inactive | inactive |
| COc1ccc2[nH]cc(CCNC(C)=O)c2c1 | inactive | 0.372 µM (active) | 5.26 µM (active) | inactive |  | 123 |  |  | inactive |  |  | 8.33 µM (active) |  | inactive | inactive |  | inactive |  | inactive |  |
| C[C@@H]1CC(=O)NN=C1c1ccc(NN=C(C#N)C#N)cc1 | 23.5 µM (active) | 23.5 µM (active) | 20.9 µM (active) | 23.5 µM (active) |  |  |  | 20.9 µM (active) |  | 18.7 µM (active) |  |  | 23.5 µM (active) | 18.7 µM (active) | 18.7 µM (active) |  | 14.8 µM (active) | 18.7 µM (active) | 20.9 µM (active) | 20.9 µM (active) |
| CN(Cc1cnc2nc(N)nc(N)c2n1)c1ccc(C(=O)N[C@@H](CCC(=O)O)C(=O)O)cc1 | 4.18 µM (active) | 0.0187 µM (active) | 0.935 µM (active) | 16.6 µM (active) |  |  |  |  |  |  | 5.9 µM (active) | 0.148 µM (active) | 0.0469 µM (active) | 0.0372 µM (active) | 0.0662 µM (active) | 0.166 µM (active) | 0.187 µM (active) | 0.105 µM (active) |  | 0.0935 µM (active) |
| O=C1c2c(O)ccc(O)c2C(=O)c2c(NCCNCCO)ccc(NCCNCCO)c21 | 13.2 µM (active) | 0.0469 µM (active) | 0.105 µM (active) | 0.935 µM (active) |  |  | 3.32 µM (active) | 5.9 µM (active) | 1.05 µM (active) | 0.935 µM (active) | 2.96 µM (active) | 1.05 µM (active) | 0.118 µM (active) | 0.332 µM (active) | 0.662 µM (active) |  | 0.166 µM (active) | 0.935 µM (active) | 4.69 µM (active) | 2.96 µM (active) |
| Cc1ccccc1N1C(=O)c2cc(S(N)(=O)=O)c(Cl)cc2NC1C (stereo unspecified) | inactive | inactive | inactive | inactive |  | 117 | inactive | inactive |  | inactive |  | 3.72 µM (active) | inactive | inactive |  |  | inactive | 5.9 µM (active) | 7.43 µM (active) | inactive |
| CN(C)C(=N)N=C(N)N | inactive | inactive | inactive | 0.833 µM (active) |  | 138 | inactive |  | inactive | inactive |  | inactive |  |  | inactive |  | inactive |  | inactive |  |
| CN1CCN(C2=Nc3cc(Cl)ccc3Nc3ccccc32)CC1 | inactive | 14.8 µM (active) | inactive | inactive |  | 114 | inactive | inactive | inactive | 23.5 µM (active) |  | inactive |  |  |  |  | inactive |  | inactive |  |
| CCOC(=O)c1ncn2c1CN(C)C(=O)c1cc(F)ccc1-2 | inactive | 18.7 µM (active) | 18.7 µM (active) | inactive | 20.9 µM (active) |  | inactive | inactive |  | inactive |  |  | inactive | inactive |  |  | inactive | inactive | 2.64 µM (active) |  |
| NCCS(=O)(=O)O | inactive | inactive | inactive | inactive |  | 109 | inactive | inactive |  | inactive |  | inactive | inactive | inactive |  |  | inactive | inactive |  | inactive |
| CCC1(C)CC(=O)NC1=O (stereo unspecified) | inactive | inactive | inactive | inactive |  |  |  |  | inactive | inactive |  | inactive | inactive | inactive |  |  | inactive | inactive | inactive | inactive |
